Measurements reported in PubChem BioAssay.
Several values for one entry are separate records, joined by “and”; a condition that tells them apart may be missing. Equal values may be shown once. Inconclusive results are not listed. Activity calls are given as the source filed them. Unless noted, the limit is not given here; nearly all actives have AC50 up to about 26 µM.

Tests used:
[1] = viability loss in pontine glioma line – cell-based, SU-DIPG-XVII, MIPE5.0, CellTiter-Glo, qHTS, dose response (AID 1347060); settings: CellTiter-Glo ATP luminescence;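 as to AC50: cells exposed to compound for 48 hours before viability readout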
[2] = viability loss in pontine glioma line – cell-based, SU-DIPG-XIII, MIPE5.0, CellTiter-Glo, qHTS, dose response (AID 1347064; cut-off not given, nearly all actives have AC50 up to about 23 µM;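 as to AC50: cells exposed to compound for 48 hours before the viability read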); settings: CellTiter-Glo ATP luminescence
[3] = viability loss in pontine glioma line – cell-based, SU-DIPG-XXV, MIPE5.0, CellTiter-Glo, qHTS, dose response (AID 1347065); settings: CellTiter-Glo ATP luminescence;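 also: cells exposed to compound for 48 hours before ATP readout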
[4] = JHH-DIPG-1 glioma cell viability, MIPE5.0 library, CellTiter-Glo luminescence, qHTS (AID 1347067); settings: JHH-DIPG-1 glioma viability, CellTiter-Glo ATP luminescence;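 also: cells exposed to compound for 48 hours before readout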
[5] = growth inhibition of DIPG cells – cell-based, MIPE5.0 library, qHTS (AID 1347068; cut-off not given, nearly all actives have IC50 up to about 30 µM;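 as to IC50: cells exposed to compound for 48 hours before viability readout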); settings: SU-DIPG-XXV viability

Row | Structure (SMILES) | outcome [1] | outcome [2] | outcome [3] | outcome [4] | outcome [5] | AC50 [1] | AC50 [2] | AC50 [3] | AC50 [4] | IC50 [5]
1 | COc1cc(-c2cn(C)c(=O)c3cnccc23)cc(OC)c1CN(C)C | inactive | inactive | inactive | inactive | inactive | – | – | – | – | –
2 | CC(C)c1c2cc(-c3ccnc(NC4CCC(NC5CCOCC5)CC4)n3)ccc2nn1C (stereo not given) | – | – | – | – | – | 0.417 µM (active) | 0.372 µM (active) | 0.468 µM (active) | 0.417 µM (active) | 0.525 µM (active)
3 | CCCCNc1ncc2c(-c3ccc(CN4CCN(C)CC4)cc3)cn(C3CCC(O)CC3)c2n1 (stereo not given) | – | – | – | – | – | 1.48 µM (active) and 1.32 µM (active) | 2.35 µM (active) and 1.86 µM (active) | 742 nM (active) and 934 nM (active) | 3.32 µM (active) and 2.95 µM (active) | 3.32 µM (active)
4 | O=C(CCCCCCC(=O)N/N=C/c1ccc(N(c2ccccc2)c2ccccc2)cc1)NO | – | – | – | – | inactive | 20.9 µM (active) | 20.9 µM (active) | 14.8 µM (active) | 11.8 µM (active) | –
5 | OC1CCC(Oc2cccc3cnc(Nc4ccc5nc[nH]c5c4)nc23)CC1 (stereo not given) | – | – | – | – | – | 0.833 µM (active) | 2.09 µM (active) | 0.661 µM (active) | 1.32 µM (active) | 1.05 µM (active)
6 | COc1cc2c(NC3CCN(CC4CCCCC4)CC3)nc(N3CCCN(C(C)C)CC3)nc2cc1OCCCN1CCCCC1 | – | – | – | – | – | 14.8 µM (active) | 18.6 µM (active) | 13.2 µM (active) | 20.9 µM (active) | 5.25 µM (active)
7 | C=C1C(=O)O[C@@H]2[C@H]3C(C)=CC[C@@]34O[C@@]4(C)CC[C@@H]12 | – | – | – | – | – | 11.8 µM (active) | 11.8 µM (active) | 9.34 µM (active) | 8.33 µM (active) | 20.9 µM (active)
8 | Cc1ncc(NC(=O)c2cccc(C(F)(F)F)c2)cc1-c1cnc(OC2CCOCC2)c(N2CCOCC2)c1 | – | – | – | – | – | 9.34 µM (active) | 5.25 µM (active) | 14.8 µM (active) | 4.68 µM (active) | 18.6 µM (active)
9 | O=C(O)CNC(=O)c1ncc(-c2cccc(Cl)c2)cc1O | inactive | inactive | inactive | inactive | inactive | – | – | – | – | –
10 | Cc1cccc(Oc2cnc(=O)[nH]c2)c1 | inactive | inactive | inactive | inactive | inactive | – | – | – | – | –
11 | N#Cc1ccnc(N2C(=O)CC[C@H]2C(=O)N(c2cncc(F)c2)C(C(=O)NC2CC(F)(F)C2)c2ccccc2Cl)c1 (stereo not given in full) | inactive | inactive | inactive | inactive | inactive | – | – | – | – | –
12 | COc1cc(N2CCC(O)CC2)ccc1Nc1cc(Nc2ccccc2S(=O)(=O)C(C)C)c2cc[nH]c2n1 | – | – | – | – | inactive | 23.5 µM (active) | 10.5 µM (active) | 7.42 µM (active) | 16.6 µM (active) | –
13 | COC(C)(C)CCn1nc(Nc2c(C)cccc2C)c2cnc(Nc3ccc(OCCN4CCCC4)c(F)c3)nc21 | – | – | – | – | – | 16.6 µM (active) | 18.6 µM (active) | 14.8 µM (active) | 16.6 µM (active) | 16.6 µM (active)
14 | CNC(=O)Cn1cc(-c2ccc3c(c2)C(F)CC32NC(=O)N(CC(=O)N(Cc3ccc(F)cc3)[C@@H](C)C(F)(F)F)C2=O)cn1 (stereo not given in full) | inactive | inactive | inactive | inactive | inactive | – | – | – | – | –
15 | CC(=O)c1cc2c(o1)C(=O)c1ccccc1C2=O | – | – | – | – | – | 3.32 µM (active) | 0.934 µM (active) | 2.95 µM (active) | 1.66 µM (active) | 2.95 µM (active)
16 | CC(C)(NS(=O)(=O)c1ccc2c(Cl)cnc(N=C(N)N)c2c1)C(=O)O | inactive | inactive | inactive | inactive | inactive | – | – | – | – | –
17 | Cc1[nH]c(/C=C2\C(=O)Nc3ccc(F)cc32)c(C)c1C(=O)NCCN1CCCC1 | – | – | – | – | inactive | 12.9 µM (active) | 7.23 µM (active) | 6.45 µM (active) | 10.2 µM (active) | –
18 | Cc1cn(CCN2CCN(c3ccccc3-c3cc(C#N)cc(C(=O)NCCCN4CCCC4)c3)CC2)c2ccccc12 | – | – | – | – | – | 8.33 µM (active) | 10.5 µM (active) | 7.42 µM (active) | 8.33 µM (active) | 7.42 µM (active)
19 | COc1cc(N2CCC(N3CCN(C)CC3)CC2)ccc1Nc1ncc(Cl)c(Nc2ccccc2P(C)(C)=O)n1 | – | – | – | – | – | 0.105 µM (active) | 0.332 µM (active) | 0.186 µM (active) | 1.18 µM (active) | 1.05 µM (active)

Row | Structure (SMILES) | outcome [1] | outcome [2] | outcome [3] | outcome [4] | outcome [5] | AC50 [1] | AC50 [2] | AC50 [3] | AC50 [4] | IC50 [5]
20 | O=C(O)CC(C(=O)O)n1c(O)c(C2=c3cc(Br)ccc3=NC2=O)sc1=S (stereo not given) | inactive | inactive | inactive | inactive | inactive | – | – | – | – | –
21 | CCN1C(=O)N2Cc3cc(OC)cc(OC)c3[C@@H](C)C=C2C12CCN(Cc1cc(C)cc(C)c1)CC2 | – | – | – | – | – | 20.9 µM (active) | 18.6 µM (active) | 14.8 µM (active) | 18.6 µM (active) | 20.9 µM (active)
22 | CN1C(=O)[C@@H](NC(=O)c2n[nH]c(Cc3ccccc3)n2)COc2ccccc21 | inactive | inactive | inactive | inactive | inactive | – | – | – | – | –
23 | Cc1ccc(NC(=O)NCc2ccc3c(c2)CN(C2CCC(=O)NC2=O)C3=O)cc1Cl (stereo not given) | – | – | – | – | – | 0.00742 µM (active) | 0.00296 µM (active) | 0.00186 µM (active) | 0.00118 µM (active) | 0.00372 µM (active)
24 | CNC(=O)CCc1cc(-c2ccc(-c3ccc(C(F)(F)F)cc3)cc2)n(-c2ccc(N3CCNCC3)cc2)n1 | – | – | – | – | – | 5.25 µM (active) | 7.42 µM (active) | 2.63 µM (active) | 3.72 µM (active) | 9.34 µM (active)
25 | CN[C@@H]1[C@@H](O)[C@@H](O[C@@H]2[C@@H](O)[C@H](O[C@H]3O[C@H](CN)[C@@H](O)[C@H](O)[C@H]3O)[C@@H](N)C[C@H]2NC(=O)C(O)CN)OC[C@]1(C)O (stereo not given in full) | inactive | inactive | inactive | inactive | inactive | – | – | – | – | –
26 | Cc1cc2cc(Oc3ccnc(Nc4cccc(CS(=O)(=O)NCCN(C)C)c4)n3)ccc2[nH]1 | – | – | – | – | – | 4.68 µM (active) | 8.33 µM (active) | 5.9 µM (active) | 20.9 µM (active) | 18.6 µM (active)
27 | OC1CCC([C@H](O)C[C@H]2c3c(F)cccc3-c3cncn32)CC1 (stereo not given in full) | inactive | inactive | inactive | inactive | inactive | – | – | – | – | –
28 | COC[C@@H](c1ccc(C(F)(F)F)cc1)N1CCN(C2(C)CCN(C(=O)c3c(C)ncnc3C)CC2)C[C@@H]1C | inactive | inactive | inactive | inactive | inactive | – | – | – | – | –
29 | C[C@@H](Oc1cc(C(=O)Nc2ccc(C(=O)N3CCN(C)CC3)cc2)nnc1N)c1c(Cl)ccc(F)c1Cl | – | – | – | – | – | 0.118 µM (active) | 0.417 µM (active) | 0.742 µM (active) | 16.6 µM (active) | 7.42 µM (active)
30 | C[C@@H]1COCCN1c1cc(=O)n2c(n1)N(Cc1cncc(Cl)c1)[C@H](C(F)(F)F)CC2 | inactive | inactive | inactive | inactive | inactive | – | – | – | – | –
31 | COc1ccc(S(=O)(=O)Nc2cc(-c3csc(C#N)c3)ccc2C)cc1 | – | – | – | – | – | 0.0742 µM (active) | 0.166 µM (active) | 0.148 µM (active) | 0.0934 µM (active) | 0.263 µM (active)
32 | CCS(=O)(=O)N1CCC([C@@H](C)n2c(C)c(C(=O)NCc3c(OC)cc(C)[nH]c3=O)c3ccccc32)CC1 | inactive | inactive | inactive | inactive | inactive | – | – | – | – | –
33 | CCc1cccc2c3c([nH]c12)[C@@](CC)(CC(=O)O)OCC3 | inactive | inactive | inactive | inactive | inactive | – | – | – | – | –
34 | COc1cc(C(=O)NC2CCN(C)CC2)c(F)cc1Nc1ncc2c(n1)N(C1CCCC1)CC(F)(F)C(=O)N2C | – | – | – | – | – | 0.0934 µM (active) | 1.86 µM (active) | 0.118 µM (active) | 20.9 µM (active) | 4.17 µM (active)
35 | NC(CC1c2ccccc2Oc2ccccc21)(C(=O)O)C1CC1C(=O)O (stereo not given) | inactive | inactive | inactive | inactive | inactive | – | – | – | – | –
36 | CC(C)n1cc(-c2ccc3c(c2)N(C)CC3)c2c(NS(=O)(=O)c3ccn(C)n3)ccnc21 | inactive | inactive | inactive | inactive | inactive | – | – | – | – | –
37 | COc1c(Nc2ncc(Cl)c(N[C@H]3[C@H](C(N)=O)[C@@H]4C=C[C@@H]3C4)n2)ccc2c1CCC(N1CCOCC1)CC2 (stereo not given in full) | – | – | – | – | – | 4.17 µM (active) | 4.17 µM (active) | 2.95 µM (active) | 8.33 µM (active) | 5.9 µM (active)
38 | CC(C)(O)C1CCC(Nc2ccc3ncc(-c4cccc(C(F)(F)F)c4)n3n2)CC1 (stereo not given) | – | – | – | – | – | 7.42 µM (active) | 18.6 µM (active) | 13.2 µM (active) | 10.5 µM (active) | 8.33 µM (active)
